High-throughput results as filed in PubChem.
Algae TAG accum: inducers of triacylglycerol accumulation in Chlamydomonas reinhardtii algae | Chlamydomonas reinhardtii TAG, Nile Red fluorescence, 72 h | calls only at 10 µM (by protocol) | hit rate 0.84% among 44,000; call rule not given here;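 also: hits raise Nile Red signal meaning more stored TAG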
Large screens that a line does not name were inactive. The sample as a whole holds a higher share of hits than the screen did.

CC(=O)c1cccc(NC(=O)CN(c2ccc(Cl)cc2Cl)S(=O)(=O)c2ccccc2)c1	none
COc1cc(NCc2cc(OC)c(O)c([N+](=O)[O-])c2)cc(OC)c1	none
COc1ccc(CCNC(=O)c2ccc(N3CCOCC3)c([N+](=O)[O-])c2)cc1OC	none
CCc1ccc(NC(=O)CN(c2cccc(Br)c2)S(C)(=O)=O)cc1	none
Cc1ccc(NC(=O)Cc2ccc(Cl)cc2)cc1[N+](=O)[O-]	none
Cc1ccc(C(=O)Nc2ccc(Cl)cc2Cl)c(Cl)c1	none
Cc1cccc(C)c1NC(=O)CN(c1ccc(F)cc1)S(=O)(=O)c1ccc2c(c1)OCCO2	none
Cc1ccc(C)c(N2CCN(C3CCCCCC3)CC2)c1	Algae TAG accum active
Cc1ccc(OCCCN2CCCC2)c([N+](=O)[O-])c1	none
Cc1ccc(C)c(N2CCN(Cc3ccc(C)s3)CC2)c1	none
CS(=O)(=O)N(CC(=O)Nc1ccccc1Cl)c1cccc(Br)c1	none
Cc1ccc(OCCCN2CCCC2)c(Br)c1	none
Cc1ccc(C)c(OCC(=O)Nc2cc([N+](=O)[O-])ccc2C)c1	none
COc1ccccc1N1CCN(C(=O)C23CC4CC(CC(C4)C2)C3)CC1	none
CCN1CCN(C/C=C/c2ccccc2)CC1	none
O=C(Nc1ccc(Br)cc1F)c1c(F)c(F)c(F)c(F)c1F	none
COc1cccc(N2CCN(C3CCCC(C)C3)CC2)c1 (stereo unspecified)	Algae TAG accum active
CC1CCC(N2CCN(c3ncccn3)CC2)C1 (stereo unspecified)	none
O=C1CCC(=O)N1CCc1c[nH]c2ccc(OCc3ccccc3)cc12	none
Cc1ccc(OCC(=O)Nc2cccc([N+](=O)[O-])c2C)c(Br)c1	none
COc1ccc(C(=O)c2ccc(N3CCOCC3)c([N+](=O)[O-])c2)cc1	none
C/C=C(\C)CN1CCN(C/C=C/c2ccccc2)CC1	Algae TAG accum active
CC(C)(C)c1csc(NC(=O)c2ccc(N3CCOCC3)c([N+](=O)[O-])c2)n1	Algae TAG accum active
CCc1ccc(CN2CCSCC2)cc1	none
COc1cccc(N2C(=O)CC(N3CCN(c4ccccc4)CC3)C2=O)c1 (stereo unspecified)	none
COc1ccccc1N1CCN(C2CCC(C)CC2)CC1 (stereo unspecified)	none
CC1CCCN(C(=O)COc2ccc(Cl)cc2)C1 (stereo unspecified)	Algae TAG accum active
CC1CCC(N2CCN(c3ccccc3)CC2)C1 (stereo unspecified)	Algae TAG accum active
CC(C)(C)c1ccc(C(=O)NCc2ccc(F)cc2)cc1	none
CCC(C)c1ccc(NC(=O)c2ccc([N+](=O)[O-])o2)cc1 (stereo unspecified)	none
O=C(Nc1ccc(NS(=O)(=O)c2ccccc2)cc1)c1ccccc1	none
COc1cc(NC(=O)Nc2ccc(Cl)c(Cl)c2)cc(OC)c1OC	none
COc1ccc(C(=O)NCCN2CCOCC2)cc1[N+](=O)[O-]	Algae TAG accum active
Cc1cccc(NC(=O)COc2ccc(Br)cc2)c1C	none
O=C(O)CCSCC(=O)c1ccc(NS(=O)(=O)c2ccccc2)cc1	Algae TAG accum active
COc1cc([N+](=O)[O-])ccc1-c1ccc(C(=O)Nc2cccc(-c3nc4ccccc4o3)c2)o1	none
CCOc1cc(/C=C(\C#N)c2nc3ccccc3[nH]2)cc(I)c1O	none
Oc1ccc(O)c(C2CC3CCC2C3)c1 (stereo unspecified)	none
COc1cc(NS(=O)(=O)c2ccc(C)cc2)cc(OC)c1O	none
Cc1ccc(OCCN2CCCC2)cc1C	none
CCC(CC)C(=O)Nc1ccccc1OC	none
C/C=C(\C)CN1CCN(c2cc(C)ccc2C)CC1	none
Cc1ccc(OCCCn2ccnc2)c(Br)c1	Algae TAG accum active
Cc1ccc(OCCCn2ccnc2)c([N+](=O)[O-])c1	none
COc1ccc(NC(=O)c2ccc(OC)c(Br)c2)cc1Cl	none
CSc1ccc(CN2CCSCC2)cc1	Algae TAG accum active
COc1ccc(Cl)cc1-n1c(CCC(=O)O)ccc1-c1cccs1	none
CCc1cccc(NC(=O)c2ccc(F)cc2)c1	none
[O-][n+]1c2ccc3nonc3c2nn1-c1ccc(F)cc1	none
O=C(Nc1ccccc1F)c1c(F)c(F)c(F)c(F)c1F	none
COc1ccc(N2CCN(C(=O)COc3ccc(Cl)cc3)CC2)cc1	none
Cc1sc(NC(=O)c2ccccc2I)c(C(=O)O)c1C	none
OCCN1CCN(C/C=C/c2ccccc2)CC1	none
O=C(Nc1ccc(Cl)cc1F)c1c(F)c(F)c(F)c(F)c1F	Algae TAG accum active
CCOc1ccc(OCCCOc2ccccc2C(=O)O)cc1	none
O=C(Nc1cccc(Cl)c1)c1ccc(N2CCOCC2)c([N+](=O)[O-])c1	none
Cc1ccc(S(=O)(=O)Nc2ccc(C(=O)CC(=O)Nc3ccccc3)cc2)cc1	none
COCCNC(=O)c1ccc(OC)c([N+](=O)[O-])c1	none
CC(=O)Nc1ccc(S(=O)(=O)Nc2ccc3c(c2)CCN3S(C)(=O)=O)cc1	none
Cc1c(NC(=O)COc2ccc(Br)cc2)cccc1[N+](=O)[O-]	Algae TAG accum active
O=C(COc1ccc(Cl)cc1)N1CCN(c2cccc(Cl)c2)CC1	none
COc1cccc(N2CCN(C3CCC(C)C3)CC2)c1 (stereo unspecified)	none
O=C(Cc1ccccc1[N+](=O)[O-])N1CCN(c2cccc(Cl)c2)CC1	none
CCOc1ccc(NC(=O)c2ccccc2NC(=O)c2ccccc2)cc1	none
CSc1ccc(CN2CCOCC2)cc1	none
